# Inconclusive results are not listed. Entries that show only a call come without a potency. Calls of active or inactive are those of the source. Calls come from the whole dose curve; as a rule, active = well fitted inhibition curve with a large enough effect; inconclusive = small, poorly fitted or top-dose-only effect; inactive = flat fitted curve, though single readings scatter.
# Assay: Primary qHTS for inhibitors of nuclear receptor binding SET domain protein 2 (NSD2) in an isogenic RCH-ACV NSD2 p.E1099K mutant (9B) (AID 1645876); note: nearly all actives have a fitted effect of over 70% in size
# Settings: RCH-ACV (leukaemia line) NSD2 E1099K (9B) viability, CellTiter-Glo, 72 h; series mostly up to 44.9 µM
Structure (SMILES),Potency,"activity change, negative = viability loss",outcome
CC(C)(OC1OC(CO)C(O)C(O)C1O)C1CCC(O)(CO)C2CC(O)C(C)(O)C2C1 (centres undefined),inactive,,
COc1c(C(CC(C)C)OC(C)=O)ccc(Oc2c(O)cc(C)cc2/C=C/C(C)=O)c1C(=O)O (centres undefined),inactive,,
CC(=O)OC[C@]1(O)[C@H]2[C@H](OC(=O)CC(C)C)OC=C(CO[C@@H]3O[C@H](CO)[C@@H](O)[C@H](O)[C@H]3O)[C@H]2C[C@@H]1O,inactive,,
COC(=O)[C@H](OC(C)=O)[C@H]1C(C)(C)C(=O)[C@H]2CC3=C4CC(=O)O[C@@H](c5ccoc5)[C@]4(C)CCC3[C@@]1(C)C2=O (some centres undefined),inactive,,
CC1=CCC2C(C)(CO)CCCC2(CO)C1CO (centres undefined),inactive,,
COc1cc(C2Oc3c(O)cc(CCCO)cc3C2CO)ccc1O[C@H]1O[C@H](C)[C@@H](O)[C@H](O)[C@@H]1O (some centres undefined),inactive,,
C=CC1(C)C=C2C(O)CC3C(C)(C(=O)O)CCCC3(C)C2CC1 (centres undefined),inactive,,
O=C(OCC12OC1C=CC(OC(=O)c1ccccc1)C2O)c1ccccc1 (centres undefined),inactive,,
CC1CCC2(C)C(CC(O)C(O)C23CO3)C1(C)CCC1=CC(=O)OC1O (centres undefined),inactive,,
COc1c(OC2OC(CO)C(O)C(O)C2O)ccc(O)c1C(=O)OCc1ccccc1O[C@@H]1O[C@H](CO)[C@@H](O)[C@H](O)[C@H]1O (some centres undefined),inactive,,
C[C@@H]1O[C@@H](O[C@H]2[C@H](OC(=O)C34CCC5(C)C(=CCC6C7(C)CC(O)C(O[C@@H]8O[C@H](C(=O)O)[C@@H](O)[C@H](O)[C@H]8O)C(C)(C(=O)O)C7CCC65C)C3CC(C)(C)CC4O)O[C@H](C)[C@@H](O)[C@@H]2O)[C@H](O)[C@@H](O[C@@H]2OC[C@](O)(CO)[C@H]2O[C@@H]2O[C@H](CO)[C@@H](O)[C@H](O)[C@H]2O)[C@H]1O (some centres undefined),,-24% [at 9.23 µM] (inactive),
CC1CCCC2OC2C(=O)c2c(O)cc(O)cc2CC(=O)O1 (centres undefined),inactive,,
CC[C@H](C)/C=C(C)/C=C/C(=O)Cc1cc(O)c(C)c(O)c1C=O,inactive,,
CC(=O)OC[C@]12[C@H](OC(C)=O)C(=O)[C@@H]3[C@@H](OC(C)=O)[C@@]14O[C@@]3(C)COC(=O)c1cccnc1[C@@H](C)[C@H](C)C(=O)O[C@@H]([C@H](OC(C)=O)[C@@H]2OC(C)=O)[C@]4(C)O,inactive,,
CCCC1=CC2=C(CO1)C(=O)C(C)(OC(=O)c1c(C)cc(OC)cc1O)C(O)C2 (centres undefined),inactive,,
CC1(C)CCCC2(C)C3=C(C(=O)OC3O)C(O)CC12 (centres undefined),inactive,,
CC1(C)CC[C@]2(C(=O)O)CC[C@]3(C)C(=CCC4[C@@]5(C)CCC(O[C@@H]6OC[C@H](O)[C@H](O)[C@H]6O[C@@H]6O[C@H](CO)[C@@H](O)[C@H](O)[C@H]6O)[C@@](C)(CO)C5CC[C@]43C)[C@@H]2C1 (some centres undefined),inactive,,
OC1COC(OCC2OC(OCCc3ccccc3)C(O)C(O)C2O)C(O)C1O (centres undefined),inactive,,
CC/C=C\C[C@H]1C(=O)C=C[C@@H]1CCCCCCCC(=O)O,inactive,,
CC1(CO)CC2C(O)C(=O)C3(CO)CC3(C)C2C1 (centres undefined),inactive,,

Structure (SMILES),Potency,"activity change, negative = viability loss",outcome
CC1=CC2(O)/C=C/C(C)(O)CC(O)/C=C/C(=O)OC23C(=O)NC(CC(C)C)C3C1C (centres undefined),inactive,,
CC(CCC1(O)OC2CC3C4CCC5CC(O[C@@H]6O[C@H](CO)[C@@H](O)[C@H](O)[C@H]6O[C@@H]6OC[C@@H](O)[C@H](O)[C@H]6O)C(O)CC5(C)C4CCC3(C)C2C1C)CO[C@@H]1O[C@H](CO)[C@@H](O)[C@H](O)[C@H]1O (some centres undefined),,,inactive [at 9.23 µM]
Clc1ccc2c(c1)C1=NCCN1c1c(-c3noc(C4CC4)n3)ncn1-2,inactive,,
C/C=C/C1=CC2=CC(=O)C(C)(O)C(OC(=O)c3c(C)cc(O)cc3O)C2CO1 (centres undefined),inactive,,
CN1C(=O)c2ccccc2-n2c(nc3ccccc3c2=O)[C@@]12O[C@H]2c1ccccc1,inactive,,
COc1ccc(C(O[C@@H]2O[C@H](CO)[C@@H](O)[C@H](O)[C@H]2O)C(CO)Oc2ccc(/C=C/CO)cc2OC)cc1O (some centres undefined),inactive,,
CC(C)CC(=O)n1cc(C(N)=O)c(=O)cc1C(O)c1ccccc1 (centres undefined),inactive,,
CC1CCC2C(C)(C)C(O)CCC2(C)C12Cc1c(O)cc3c(c1O2)CN(C(CCC(N)=O)C(=O)O)C3=O (centres undefined),inactive,,
C=C(C)[C@H]1C[C@@H](O)C(=C)CC[C@@H](O)C(=C)[C@@H](O)C1,inactive,,
COC(=O)C1C(CC(C)=O)C=CC(O)C12Oc1cc(C)cc(O)c1C2=O (centres undefined),inactive,,
C=C(C(=O)OC)C1CCC2(C)C(O[C@@H]3O[C@H](CO)[C@@H](O)[C@H](O)[C@H]3O)CC(=O)C(C)C2C1O (some centres undefined),inactive,,
O=C(c1ccc(NS(=O)(=O)c2cccc3cccnc23)cc1)N1CCN(CC2CC2)CC1,inactive,,
CC1(C)CCC[C@@]2(C)[C@H]1[C@H](O)C=C1COC(=O)[C@@]12O,inactive,,
CC(=O)C1CCC2(C)C3=C(CCC12C)C1(C)CCC(=O)C(C)(C)C1CC3 (centres undefined),inactive,,
C=C(C)C(C)C1OC23CC4(CO2)C(CCC2C5(C)CCC(OC6OCC(O)C(OC7OC(CO)C(O)C(OC8OCC(O)C(O)C8O)C7O)C6OC6OC(CO)C(O)C6O)C(C)(C)C5CCC24C)C3C(C)(O)C1OC(C)=O (centres undefined),,-26.7% [at 9.23 µM] (inactive),
CC(=O)NC(C(=O)OC1CCC(C)(C)C2CC=C3C(=O)OCC3(O)C12C)C(C)C (centres undefined),inactive,,
Cc1c(N2C(=O)c3ccc(C(=O)O)cc3C2=O)c(=O)n(-c2ccccc2)n1C,inactive,,
COC1(CC(C)C)NC(=O)C(O)(Cc2ccccc2)NC1=O (centres undefined),inactive,,
CN[C@@H]1[C@@H](O)[C@@H](O[C@@H]2[C@@H](O)[C@H](O[C@H]3O[C@H](CN)[C@@H](O)[C@H](O)[C@H]3O)[C@@H](N)C[C@H]2NC(=O)[C@@H](O)CN)OC[C@]1(C)O,inactive,,
